Bioassay records from PubChem.
D3 antag: qHTS of D3 Dopamine Receptor Antagonist: qHTS | 360,000 compounds, 2.5% hits | max response, negative = inhibition, % | D(3) dopamine receptor (Homo sapiens), P35462 | AID 652054, 2013 | D3R cells, DiscoveRx beta-arrestin luminescence, antagonist mode; active compounds read low; in the data active = max response below about -50%; inconclusive = no clear call, values can overlap the other calls; also: % is scaled to controls: 0 for no effect and ±100 for the full control effect
Target sequence (P35462 whole entry, looked up): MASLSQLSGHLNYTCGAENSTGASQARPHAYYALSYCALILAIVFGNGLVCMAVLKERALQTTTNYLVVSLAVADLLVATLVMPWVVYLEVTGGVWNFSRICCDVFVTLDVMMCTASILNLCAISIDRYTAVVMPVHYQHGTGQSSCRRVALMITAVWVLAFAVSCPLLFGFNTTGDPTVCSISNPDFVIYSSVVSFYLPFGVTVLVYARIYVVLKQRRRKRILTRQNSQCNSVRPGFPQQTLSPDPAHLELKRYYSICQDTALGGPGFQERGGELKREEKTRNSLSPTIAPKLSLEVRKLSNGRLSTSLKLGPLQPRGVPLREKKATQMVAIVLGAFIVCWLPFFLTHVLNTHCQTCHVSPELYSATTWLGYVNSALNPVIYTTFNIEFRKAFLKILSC
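Cells expressing the human receptor were seeded at 1500 cells/well, incubated overnight at 37 degrees C in 5% CO2, then exposed to library compounds with dopamine controls for 90 minutes at 37 degrees C before luminescent detection.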
ATXN2 expr inh: Primary qHTS for Inhibitors of ATXN expression | Potency, µM (series often up to 57 µM), for the others: at the top dose activity change, negative = inhibition, actives largely listed as inhibitors | 360,000 compounds, 0.72% hits | HEK-293 ATXN2-luciferase reporter, luminescence, 24 h; also: potency is read from the fitted curve at half-maximal effect; % is scaled to controls: 0 for no effect and ±100 for the full control effect; nearly all actives have a fitted effect of over 55% in size
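ATXN2-luciferase reporter cells (luciferase flanked by upstream and downstream ATXN2 gene portions) were treated 24 h at 37 °C with compounds at up to 57 uM. SteadyGlo luminescence gave expression; GF-AFC fluorescence gave viability.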
S2 tox: Viability Counterscreen for Primary qHTS for Inhibitors of ATXN expression; S2 cells (HEK-293 line with an ATXN2-luciferase reporter) viability, CellTiter-Fluor protease fluorescence, 24 h; Potency, µM (series often up to 56.7 µM), most hits filed as cytotoxic; 400,000 compounds, 0.49% hits; AID 651635, 2014; also: potency is read from the fitted curve at half-maximal effect; nearly all actives have a fitted effect of over 40% in size
a7 integrin act: qHTS for Activators of Integrin-Mediated Alleviation for Muscular Dystrophy; alpha7betagal myoblasts, beta-gal FDG fluorescence, 48 h; 350,000 compounds, 0.064% hits; Potency, µM (series often up to 38.3 µM), inactives show at the highest dose activation, hits mostly activators;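 also: potency is read from the fitted curve at half-maximal effect; 100% = response of the positive control SU9516; nearly all actives have a fitted effect of over 60% in size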
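alpha7betagal+/- myoblasts (passage 13, 250/well) treated 48 h at 37C with compounds at 1:260 dilution of DMSO stock. Lysed, then beta-galactosidase activity read as FDG fluorescence (ex 480/em 540) after 30 min, with pre-read for autofluorescence.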
IL-1B inflam inh: qHTS for Inhibitors of Inflammasome Signaling: IL-1-beta AlphaLISA Primary Screen; AID 743279, 2014; 360,000 compounds, 4.7% hits; activity change, % at 57.5 µM; THP-1 LPS/ATP IL-1B secretion, AlphaLISA, 16 h; active compounds read low; in the data active = activity change below about -50%; inconclusive = mostly about -30% to -49%; also: % is scaled to controls: 0 for no effect and ±100 for the full control effect
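THP-1 cells pretreated 1 hr with compounds (up to 57.5 uM final), then stimulated with LPS (250 ng/mL final) plus ATP (1.25 mM final); secreted IL-1B measured by AlphaLISA after 16 hr, decreased signal indicating inhibition.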
D3 ag: qHTS of D3 Dopamine Receptor Agonist: qHTS; D3R DiscoveRx beta-arrestin cells, luminescence, 90 min; max activation, %; 410,000 compounds, 0.58% hits; AID 652048, 2013; in the data active = max activation above about 30%; also: 0% is about no effect
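Agonist mode: compounds and dopamine controls were applied to plated cells for 90 min at 37 degrees C after an overnight attachment at 1500 cells/well. Luminescent read-out followed 30 - 60 minutes at room temperature with DiscoveRx detection reagent.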
The depositor's hits bear a star; [ ] = remark or other dose. In the library only some 7% were active in any assay of this set; here they are far more common. Unless noted, calls follow the shape of the dose curve; as a rule, active = well fitted curve in the direction sought with a large enough effect; inconclusive = small, poorly fitted or top-dose-only effect, or another doubt; inactive = no such curve, though single readings can be large; an effect the other way counts as inactive or inconclusive.

How did COc1ccc(NC(=O)Nc2cccc3c2O[C@H](CN(C)C(=O)Nc2ccc(OC)cc2)[C@@H](C)CN([C@H](C)CO)C3=O)cc1 do in these assays?
D3 antag: 65; ATXN2 expr inh: 20%; S2 tox: inactive; a7 integrin act: 8%; IL-1B inflam inh: -16; D3 ag: 33*

How did O=C(NCCCn1ccnc1)c1cn(Cc2ccc(F)cc2)nn1 do in these assays?
D3 antag: -2; ATXN2 expr inh: -4%; S2 tox: inactive; a7 integrin act: 21%; IL-1B inflam inh: 0; D3 ag: -10

Results for CCOc1ccc(-c2nnn(CC(=O)c3ccc4c(c3)OCCO4)n2)cc1 ?
D3 antag: 15; ATXN2 expr inh: 3%; S2 tox: inactive; a7 integrin act: -11%; IL-1B inflam inh: 4; D3 ag: 37*

What do the screens show for `Oc1ccc(Br)cc1CNc1cccc2cccnc12`?
D3 antag: inconclusive; ATXN2 expr inh: inconclusive; S2 tox: inactive; a7 integrin act: -9%; IL-1B inflam inh: -10; D3 ag: -10

Results for c1ccc2c(c1)OCC(CNCC1COc3ccccc3O1)O2 (stereo not drawn) ?
D3 antag: -81*; ATXN2 expr inh: 14%; S2 tox: inactive; a7 integrin act: 27%; IL-1B inflam inh: 30; D3 ag: -7

Results for CCCNC(=O)C1(C)CCCN(Cc2cc3ccccc3o2)C1 (stereo not drawn) ?
D3 antag: -29; ATXN2 expr inh: -35%; S2 tox: inactive; IL-1B inflam inh: 2; D3 ag: -14

Results for O=C(O)c1cccc(-n2sc3ccccc3c2=O)c1 ?
D3 antag: inconclusive; ATXN2 expr inh: -24%; S2 tox: inconclusive; a7 integrin act: -11%; IL-1B inflam inh: -107*; D3 ag: -2

How did Cc1cc(C)c(CN2CCN(C(=O)CC[C@H]3O[C@@H](n4cnc5c(NC(=O)c6ccccc6)ncnc54)[C@H](O)[C@@H]3O)CC2)c(C)c1 do in these assays?
D3 antag: -17; ATXN2 expr inh: -11%; S2 tox: inactive; IL-1B inflam inh: -25; D3 ag: -5

What do the screens show for `CN1CCN(NC(=O)Nc2ccc(F)cc2)CC1`?
D3 antag: 1; ATXN2 expr inh: -1%; S2 tox: inactive; a7 integrin act: -19%; IL-1B inflam inh: 21; D3 ag: 1

Results for COC(=O)[C@]1(CC(C)C)N[C@H](c2ccc(SC3CCCCC3)c(OC)c2)[C@@H]2C(=O)N(C)C(=O)[C@@H]21 ?
D3 antag: -22; ATXN2 expr inh: -6%; S2 tox: inconclusive; a7 integrin act: 0%; IL-1B inflam inh: inconclusive; D3 ag: -9

Results for CC(C)C[C@@H](COCc1cccc(C(F)(F)F)c1)N1CCN(C(=O)c2ccc(C(F)(F)F)cc2)CCC1=O ?
D3 antag: 56; ATXN2 expr inh: inconclusive; S2 tox: 28µM*; IL-1B inflam inh: -73*; D3 ag: 13

What do the screens show for `CC(C)C(=O)NCCn1ccc2ccccc21`?
D3 antag: -53*; ATXN2 expr inh: 4%; S2 tox: inactive; a7 integrin act: -5%; IL-1B inflam inh: -1; D3 ag: -3

How did CCC(C)CCN1C(N(C)C)=NC[C@@H]1C (stereo partly drawn) do in these assays?
D3 antag: 22; ATXN2 expr inh: 3%; S2 tox: inactive; a7 integrin act: 22%; IL-1B inflam inh: 28; D3 ag: 1

How did COc1cc(Cl)ccc1OC1(C)CCN(Cc2cccc(OC)c2OC)C1 (stereo not drawn) do in these assays?
D3 antag: -61*; ATXN2 expr inh: -16%; S2 tox: inactive; IL-1B inflam inh: -3; D3 ag: -11

Results for Cc1cc(S(=O)(=O)Nc2ccc(C(=O)N3CCN(c4ccccc4O)CC3)cc2)ccc1F ?
D3 antag: 43; ATXN2 expr inh: -4%; S2 tox: inconclusive; a7 integrin act: -23%; IL-1B inflam inh: 0; D3 ag: 32*

What do the screens show for `COc1cc(NCCCC(C)N)c2ncccc2c1` (stereo not drawn)?
D3 antag: -54*; ATXN2 expr inh: 15%; S2 tox: inactive; a7 integrin act: -49%; IL-1B inflam inh: 23; D3 ag: -10

What do the screens show for `CCc1ccc(NC(=O)CSc2ccc(-c3sc(-c4ccccc4)nc3C)nn2)cc1`?
D3 ag: 9

How did O=C(CC1C(=O)NCCN1Cc1cccc(C(F)(F)F)c1)NCCc1cnccn1 (stereo not drawn) do in these assays?
D3 antag: -16; ATXN2 expr inh: -1%; S2 tox: inactive; a7 integrin act: -30%; IL-1B inflam inh: 3; D3 ag: -5

Results for c1ccc(CNCCCNCCCCNCCCNCc2ccccc2)cc1 ?
D3 antag: 22; ATXN2 expr inh: 28µM*; S2 tox: inconclusive; a7 integrin act: -58%; IL-1B inflam inh: -110*; D3 ag: -2

How did C=C(C)CC1N(c2cccc(OC)c2)C(=O)C2C(C(=O)O)C3C=CC21O3 (stereo not drawn) do in these assays?
D3 antag: 5; ATXN2 expr inh: 1%; S2 tox: inactive; a7 integrin act: 15%; IL-1B inflam inh: 14; D3 ag: 2

How did CC1(C(=O)NS(C)(=O)=O)CCN1C(=O)CC(c1ccccc1)c1ccccc1 (stereo not drawn) do in these assays?
D3 antag: 2; ATXN2 expr inh: 18%; S2 tox: inactive; IL-1B inflam inh: 10; D3 ag: 1

How did O=C(Cn1cc(COc2ccccc2[N+](=O)[O-])nn1)c1ccc(O)cc1 do in these assays?
D3 antag: -9; ATXN2 expr inh: 28%; S2 tox: inactive; a7 integrin act: -2%; IL-1B inflam inh: 17; D3 ag: 37*

How did CCCCNC(=O)COC(=O)CCC(=O)c1cccs1 do in these assays?
D3 antag: -13; S2 tox: inactive; a7 integrin act: 7%; IL-1B inflam inh: 8; D3 ag: -1

How did Cc1ccc(NCc2nnc(SCC(=O)Nc3cccc(O)c3)n2CC2CCCO2)c(C)c1 (stereo not drawn) do in these assays?
D3 antag: -7; ATXN2 expr inh: 1%; S2 tox: inactive; a7 integrin act: -14%; IL-1B inflam inh: -51*; D3 ag: -4

What do the screens show for `CC1CCN(CCCCOc2cccc(Br)c2)CC1`?
D3 antag: inconclusive; ATXN2 expr inh: 0%; S2 tox: inactive; a7 integrin act: -41%; IL-1B inflam inh: inconclusive; D3 ag: -32

What do the screens show for `COC(=O)c1scc2c(=O)cc(C(F)(F)F)[nH]c12`?
ATXN2 expr inh: 1%; S2 tox: inconclusive
